The results in this text go back to ChEMBL document CHEMBL4513216, “Probing the Open Global Health Chemical Diversity Library for Multistage-Active Starting Points for Next-Generation Antimalarials” (ACS Infect Dis, 2020).

Hit rate of the full screen: of about 69,000 compounds, about 8,600 (12%) showed an effect of 50% or more. What follows is part of a selection rich in strong results, with near analogues and random picks from the rest.

The assay has as its system Plasmodium berghei. The experiment in a line: Screen against P. berghei liver stage (PbLuc), transformed with Luciferase, at 10uM. The assay is classed as functional, HepG2. Particulars: tested at 10 uM.
As for `Cn1ncc2c(N3CCCC(C)(O)C3)nc(C(C)(C)C)nc21` (stereo not drawn), the INHIBITION is 19.2%.
On to `CC(C)CC(=O)NC1CC2(CCN(CCF)CC2)Oc2ccccc21` (stereo not drawn), for which the INHIBITION is given as 34.6%.
`Cc1noc(C)c1CN1CC2(CCN(Cc3c[nH]cn3)CC2)CC1=O`: the INHIBITION amounted to -27.6%.
For `O=C1CCC2(CCN(Cc3nccs3)CC2)N1Cc1ccccc1`, the INHIBITION amounted to 11.4%.
As for `CC(=O)NCC(=O)N1CCN(Cc2cccnc2)c2ncccc2C1`, the INHIBITION is listed as -14%.
As for `O=C(CC1CCCC1)NCCn1ccc(-c2ccncc2)n1`, the INHIBITION came to 36.3%.
As for `COCCOc1ccc(NC(=O)N2CCOC(C(N)=O)C2)cc1F` (stereo not drawn), the INHIBITION is recorded as 15.9%.
For the molecule `CCc1nc(CN(C(C)=O)C2CCN(CC3CCOCC3)C2)no1` (stereo not drawn), the INHIBITION is recorded as 17.4%.
The value for `N#Cc1csc(CNCCOc2ccc(Cl)cn2)c1` was 4.35%; that for `COc1cc(N2C[C@@H]3COC[C@]3(COc3ccc(C#N)cn3)C2)ncn1` was 71.1%; that for `NS(=O)(=O)CCNC(=O)C1(c2ccccc2)CC1` was 19.6%.
For the molecule `Cc1nc[nH]c1-c1nccn1-c1cccc(CN2CCCC2)c1`, the INHIBITION is 53%.
Turning to `Cc1ccn(-c2ccc(NCc3cccnc3N3CCCCC3)nn2)n1`, the INHIBITION amounted to 34.4%.
With `CCS(=O)(=O)NCC(=O)N1CC2(CCCC2)c2c(F)cccc21`, the INHIBITION was determined as 62.4%.
As for `O=C(NCC1CC1)[C@@H]1C[C@@H]2CCN(Cc3ccccc3)C[C@H]2O1`, the INHIBITION was 0.618%.
As to `CC(C)c1nnc2n1CCN(Cc1nc(-c3ccoc3)no1)C2`, the INHIBITION is recorded as 17.45%.
As for `Cc1nn(C)cc1-c1cc(C(F)(F)F)nc(NC2CCN(C)CC2)n1`, the INHIBITION is given as 40.5%.
Regarding `Cc1nc(C(C)(C)C)sc1C(=O)NCCn1ccnc1`, the INHIBITION is 30.9%.
For `Cc1cccc(-n2cc3[nH]c(=O)[nH]n3c2=O)c1`, the INHIBITION amounted to 36.3%.
The value for `CCS(=O)(=O)N1CCC(OC)c2ccccc2N(CC(=O)NC)C(=O)C1` (stereo not drawn) was 43.4%.
In the case of `CCN(CC1CCOC1)C(=O)c1cc(Cl)c2c(c1)OCO2` (stereo not drawn), the INHIBITION is 56.6%.
Consider `CN(C)C(=O)CC1CC2(CCN(CC3CC3)CC2)c2cc(F)ccc21` (stereo not drawn), for which the INHIBITION is recorded as 35.3%.
For the molecule `Cc1nn(C)c(N(C)C)c1CNCc1cccnc1N1CCOCC1`, the INHIBITION is recorded as -69.3%.
The value for `CC(=O)N1CCCC(C(=O)c2cnn(-c3ccc(F)cc3)c2N)C1` (stereo not drawn) was 24.425%; that for `Cc1noc(C)c1CN1CCn2cc(CN3CCCCC3)nc2C1` was -33.1%; that for `O=C(CCC(=O)N1CCC(c2noc3cc(F)ccc23)CC1)NC1CC1` was 10.5%.
With `Cc1nc(CCCNC(=O)[C@H]2CNC[C@@H](C(=O)N3CCCC3)C2)sc1C` the figure was 6.72%.
With `Cc1cccc(CNC(=O)N(CCCO)C2CCc3ccccc32)n1` (stereo not drawn), the INHIBITION was found to be -14.6%.
In the case of `Cc1ccccc1Oc1ncccc1CNS(C)(=O)=O`, the INHIBITION is recorded as 0.139%.
With `CC(C)c1cc(N(C)Cc2noc(C3CCCC3)n2)n2nccc2n1`, the INHIBITION is reported as 46.4%.
`CN1CCN(C2COC3(CCN(Cc4ccsc4)CC3)C2)CC1` (stereo not drawn): the INHIBITION is 54.4%.
As to `COCCCN1C(=O)CC[C@H]2CN(Cc3ncc[nH]3)CC[C@H]21`, the INHIBITION stood at 38.8%.
As for `CN1CCOC(C(=O)Nc2nc(-c3ccc(Cl)cc3)n[nH]2)C1` (stereo not drawn), the INHIBITION is -29.5%.
As to `Nc1ncc(-c2cccc(NC(=O)[C@@H]3CCCCN3)c2)cn1`, the INHIBITION is 14.5%.
The value for `Cc1nccc(N[C@H]2CN(C(=O)C3(C#N)CCOCC3)C[C@@H]2C(C)C)n1` was -5.1%; that for `CNc1nc(CNC(=O)Nc2cccc(CN(C)C)c2)cs1` was -0.74%; that for `Cc1cc(N)cc(C2CN(Cc3cc[nH]n3)CCO2)n1` (stereo not drawn) was 0.301%.
The value for `CNC(=O)[C@H]1C[C@@H]2CN(S(=O)(=O)c3ccc(OC)cc3)C[C@@H]2N1C` was 46.6%; that for `CCC(C)(COc1ncccc1Cl)NCC(=O)NCC(C)C` (stereo not drawn) was 57.4%.
With `COC1CCN(C(=O)Nc2ccccc2)CC(=O)N(C)c2ccccc21` (stereo not drawn), the INHIBITION came to 55.5%.
With `CC1CN(C(=O)CN(Cc2ccccc2)C2CC2)CCO1` (stereo not drawn) the figure was 15.6%; with `O=S(=O)(c1ccc2c(c1)OCCO2)N1CCc2ccccc2C1`, 57.6%.
As to `CN1CCCN(c2ccc(F)cc2CNC(=O)c2ccsc2)CC1`, the INHIBITION is 79.7%.
As to `CCOc1ccc(C2c3c(N)nc(SC)nc3N=C3COC(=O)C32)cc1` (stereo not drawn), the INHIBITION turned out to be -44.5%.
As for `O=C(c1ccncc1)N(CCO)Cc1cc(Br)ccc1F`, the INHIBITION is listed as 35.6%.
As to `NC(=O)CN(Cc1ccc(Br)cc1)C(=O)c1ccncc1`, the INHIBITION is given as -9.51%.
On to `CCc1nc(C2CCCN2CC(=O)NCCc2ccsc2)no1` (stereo not drawn), for which the INHIBITION amounted to 25.6%.
Consider `CC(C)CN1CCCC1c1ccc(C(=O)Nc2cccnc2)s1` (stereo not drawn), for which the INHIBITION is listed as 89.6%.
The value for `O=C1CCCN1Cc1nnn2c1CN(c1cccnc1)CCC2` was 6.67%; that for `c1cnc(N2CCC(c3nccn3CC3CC3)CC2)nc1` was 36.5%; that for `CC1(C)CCN(Cc2ccccc2-c2nc(C(C)(C)C)cc(=O)[nH]2)C1` was 57.3%.
The value for `Cc1nc(CN(C)CC(c2cccs2)N2CCOCC2)no1` (stereo not drawn) was 15.3%.
The value for `COc1ccc(C[C@H]2CN(C3CCOCC3)CC[C@@H]2OCC2CC2)cc1` was 29.7%; that for `COc1ccc(C)cc1-c1[nH]c2ccccc2c1C(=O)O` was 3.52%.
As for `CO[C@H]1CCN(S(=O)(=O)c2cccnc2)[C@@H]2CN(CC3CC3)C[C@H]12`, the INHIBITION is given as 52%.
Regarding `Cc1cc(C(=O)N2CCCC2c2noc(C)n2)[nH]n1` (stereo not drawn), the INHIBITION turned out to be 38.5%.
Regarding `Fc1cccc(Cl)c1CN1CCC(c2n[nH]c3ncccc23)CC1`, the INHIBITION is listed as 24.4%.
Take `CCNC(=O)[C@@H]1C[C@@H](N)CN1Cc1ccc2cccc(Cl)c2n1`: the INHIBITION was 11.9%.
On to `Cc1cccc(CN(Cc2ccccn2)Cc2ncc(C(C)(C)C)o2)c1`, for which the INHIBITION amounted to 71.5%.
`CC(C)(C)c1cnc(CN2CCC(CO)CC2)o1`: the INHIBITION is recorded as 39.7%.
Consider `CC(C)N1CCC(CC(=O)NC[C@H]2CCc3ccccc3O2)CC1`, for which the INHIBITION is listed as 7.4%.
For `CCCC(=O)NCCc1nc2cc(-c3ccc(OC)cc3)ncn2n1`, the INHIBITION is recorded as -3%.
In the case of `Cc1occc1C(=O)N1C[C@@H](OCc2cccnc2)[C@H]2OCCC[C@@H]21`, the INHIBITION is -63.1%.
With `CSCC[C@H](NC(=O)CCn1cc(C(C)=O)c2ccccc21)C(=O)O` the figure was -35.7%; with `Cc1ccccc1-c1noc(CN2CCn3c(nnc3C3CC3)C2)n1`, 55.9%; with `Cc1ccc(C2CCCN(S(C)(=O)=O)C2)nc1` (stereo not drawn), 6.75%.
`COc1ccc(CC(=O)N2CCCC2c2nc(C)c(C)c(O)n2)cc1` (stereo not drawn): the INHIBITION is recorded as 46%.
In the case of `O=C(c1cccn1Cc1cccs1)N1CCC(C(=O)N2CCCC2)CC1`, the INHIBITION is given as 11.6%.
The value for `Cc1cc(N(C)Cc2ncc[nH]2)nc(-c2ccccc2)n1` was 59.8%; that for `CCN1CCCC1CN(Cc1ccon1)CC1CCN(CCOC)CC1` (stereo not drawn) was 81.2%; that for `Cc1ccoc1C(=O)N(CCN(C)C)Cc1ccccn1` was -31.4%.
Turning to `Cc1ccccc1C(NC(=O)NCC1(O)CCC1)C1CC1` (stereo not drawn), the INHIBITION is reported as -15.9%.
Consider `Cn1cccc1C(=O)NC1(C(=O)NCC2CC2)CCCC1`, for which the INHIBITION turned out to be 8.38%.
As for `Cc1nnc(NCCc2nc3ccc(F)cc3n2C)c(C#N)c1C`, the INHIBITION is given as 34.1%.
For `CCn1ccnc1CN1CCCC1c1noc(C2CC2)n1` (stereo not drawn), the INHIBITION is listed as 40.9%.
Consider `COCC(=O)N1CCC2(CCN(Cc3ccc(C)cc3)CC2)CC1`, for which the INHIBITION is reported as 10.5%.
Consider `O=C(NCc1ccco1)[C@H]1CC[C@@H]2[C@@H](CCN2Cc2cccnc2)O1`, for which the INHIBITION stood at -66%.
Regarding `O=C(Cc1cnc(-n2cccc2)s1)NCCCO`, the INHIBITION is -1.99%.
With `CCN(CC)C(=O)CN(C)C1CCc2ccccc21` (stereo not drawn), the INHIBITION was found to be 53.5%.
As for `CC(=O)N1CCOC(c2cncc(CCC(=O)N(C)C)n2)C1` (stereo not drawn), the INHIBITION is -6.73%.
Consider `Cc1nn(C)c(=O)c2nn(-c3cccc(Cl)c3)c(C)c12`, for which the INHIBITION worked out at 37.2%.
As for `CCn1nc(C)c(CN(CCOC)Cc2ccccn2)c1C`, the INHIBITION is reported as 4.12%.
In the case of `O=C(c1ccccc1)N1CCC[C@]2(C[C@@H](Oc3ncccc3F)CO2)C1`, the INHIBITION is listed as 5.96%.
With `CC(=O)Nc1cc2c(cc1C)OCO2`, the INHIBITION was 19.3%.
The value for `O=C(NC1CCCC1)c1ccnc(C2CCNCC2)c1` was -11.3%.
For the molecule `COCCCN(C)C1CCCN(Cc2noc(C3CC3)n2)C1` (stereo not drawn), the INHIBITION is 44.1%.
With `CN1Cc2ccccc2CC2(CCN(C(=O)N3CCOCC3)CC2)C1=O` the figure was 26.5%; with `O=C(NCc1nnc2n1CCC2)N1CCC2(CCCCC2)CC1`, 75.7%.
Take `Cc1noc(C)c1CN1CCO[C@H]2CN(Cc3nccn3C)C[C@H]21`: the INHIBITION was 0.72%.
Consider `COCc1nc2ncc3c(=O)n(-c4cccc(OC)c4)ccc3n2n1`, for which the INHIBITION came out at 16.1%.
On to `CNCCc1nc2cc(F)ccc2[nH]1`, for which the INHIBITION was -2.37%.
As for `O=C(c1ccncc1)N1CCC(Oc2cccc(C(F)(F)F)c2)CC1`, the INHIBITION was determined as 10.5%.
In the case of `CC(Cn1cncn1)NC(=O)c1cn(Cc2ccccc2F)nn1` (stereo not drawn), the INHIBITION stood at 68.8%.
For the molecule `COc1ccc(C(C)NCc2cccs2)cc1Cn1cccn1` (stereo not drawn), the INHIBITION stood at 10.6%.
Take `CC1CN(C)CCN1CC(=O)NCCOc1ccc2c(c1)OCO2` (stereo not drawn): the INHIBITION is on record as 18.7%.
As to `CC(C)Nc1ccc2c(c1)C1(CCOCC1)C(=O)N2c1ccsc1`, the INHIBITION is listed as 52.3%.
Take `Cn1nc(C2CCCN(Cc3cccc(F)c3)C2)c2nccnc21` (stereo not drawn): the INHIBITION is reported as 31.3%.
For `CC(C)c1nc(CCn2cncn2)n(-c2ccc3c(c2)OCCO3)n1`, the INHIBITION is 3.96%.
The value for `Cn1cc(N2CCCC(SCc3ccco3)C2=O)cn1` (stereo not drawn) was 9.79%; that for `CC1(C)CC(N(Cc2ccccc2)Cc2cccnc2)CC(C)(C)N1` was 65.4%; that for `COCCN(C)C(=O)c1cc2c(s1)CCN2C(=O)C1CC1` was 37.5%.
Turning to `O=c1[nH]c2ccccc2c2c1CCO2`, the INHIBITION was 30.7%.
The value for `CN(C)Cc1cc(=O)n2c(n1)CN(Cc1ccco1)CCC2` was 26.5%; that for `CC(C)(C)c1oc(C(N)=O)cc1CN1CCOC(C(F)(F)F)C1` (stereo not drawn) was 22.5%; that for `CC(C)OC(=O)CNC(=O)Nc1ccc(-c2nc(C(C)C)no2)cc1` was -17.8%.
On to `O=C1CC2(CCN(C(=O)c3ccccn3)CC2)Oc2c(Cl)cc(Cl)cc21`, for which the INHIBITION is 4.57%.
As for `Cc1nc(NCC(O)CN2CCCCCC2)c2c(C)nn(C)c2n1` (stereo not drawn), the INHIBITION amounted to -30.3%.
`CN1CCC(N2CCCC(C(=O)N3Cc4ccccc4C3)C2)CC1` (stereo not drawn): the INHIBITION came to 10.6%.
